Some test systems named below: T-47D breast; BT-549 breast; MDA-MB-435 melanoma; SW-620 colon; HCT-116 colon; HCC-2998 colon; KM12 colon.
Common to all, as to test: NCI-60 one-dose screen, 48 h (100 = growth as untreated, 0 = no growth, -100 = all killed)

Values joined by “and” are separate entries in the source; they are usually repeats but may differ in a detail not shown here. Identical values can stand only once. About 83,000 compounds went through this panel and 20% of them were active in at least one assay; those are over-represented in the sample as a whole.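 The endpoint reported here, percent growth, reads 100 for growth as untreated, 0 for no net growth and -100 for all cells dead.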 A number with no mark means an inactive call. Active and inactive are the calls of the source. The calls were made as follows: active = growth percent below 10; inactive = the rest. Starred links: 1 amine or outer side, 2 acyl side, 3 side chain; linkers in the order of their positions; H or OH if unused. Positions of bridges follow the written chain, without caps; N, C: chain ends. Non-standard residues stand in square brackets, D forms with d. Residues, ends and D or L forms follow the SMILES beside them. Chains are numbered I, II in the order given. Actinocin(9to1) = Cc1c2oc3c(C)ccc(C(=O)[*:1])c3nc-2c(C(=O)[*:2])c(N)c1=O; aThr = C[C@H](O)[C@H](N)C(=O)O; NMeV = CN[C@H](C(=O)O)C(C)C; Sar = CNCC(=O)O

On to `CSc1ccc2c(c1)C(N1CCN(C)CC1)Cc1ccccc1S2` (centres undefined), for which the growth with T-47D breast (10 µM) is 43.3%; in the assay with BT-549 breast (10 µM), 63.1%; with MDA-MB-435 melanoma (10 µM), 7.17% (active); in the assay on SW-620 colon (10 µM), 54.4%; with HCT-116 colon (10 µM), 29.3%; in the assay on HCC-2998 colon (10 µM), -39.2% (active). Further, in the assay on KM12 colon (10 µM), the growth was 21.4%.
As to `Nc1ccc2cc(Br)c3ccccc3c2c1`, the growth in the assay on T-47D breast (10 µM) was 28.8%; with BT-549 breast (10 µM) it was 68.9%; in the assay with MDA-MB-435 melanoma (10 µM), 66%; in the assay with HCT-116 colon (10 µM), 71.1%; in the assay on HCC-2998 colon (10 µM) it was 47.7%; with KM12 colon (10 µM), 32.6%.
On to `Cc1c2oc3c(C)ccc(C(=O)N[C@@H]4C(=O)N[C@H](C(C)C)C(=O)N5CCC[C@H]5C(=O)N(C)CC(=O)N(C)[C@@H](C(C)C)C(=O)O[C@H]4C)c3nc-2c(C(=O)N[C@@H]2C(=O)N[C@H](C(C)C)C(=O)N3CCC[C@H]3C(=O)N(C)CC(=O)N(C)[C@@H](C(C)C)C(=O)O[C@H]2C)c(N)c1=O` (I: [aThr][dV]P[Sar][NMeV] / II: [aThr][dV]P[Sar][NMeV]; ester I:1-I:C, II:1-II:C; linker I:N-II:N via Actinocin(9to1)), for which the growth was 53.6% in the assay with T-47D breast (0.0025 µM); -13.8% (active) in the assay with T-47D breast (10 µM); 27.5% in the assay on BT-549 breast (0.0025 µM); -45.4% (active) in the assay on BT-549 breast (10 µM); 41.6% in the assay with MDA-MB-435 melanoma (0.0025 µM); -93.8% (active) with MDA-MB-435 melanoma (10 µM). Besides, the growth in the assay with SW-620 colon (0.0025 µM) is 32.8%; with SW-620 colon (10 µM), -27.9% (active); in the assay with HCT-116 colon (0.0025 µM), 16%; with HCT-116 colon (10 µM), -29.5% (active); in the assay on HCC-2998 colon (0.0025 µM) it was 15.2%; in the assay with KM12 colon (0.0025 µM) it was 47.3%. Further, in the assay on KM12 colon (10 µM), the growth is 0.211% (active).
On to `N#C/C(=C1C=C/C(=N\O)C(Cl)=C\1)c1ccccc1`, for which the growth in the assay with T-47D breast (10 µM) was 43.3%; in the assay with BT-549 breast (10 µM), 110%; in the assay on MDA-MB-435 melanoma (10 µM), -43% (active); in the assay with SW-620 colon (10 µM) it was 17.8%; in the assay on HCT-116 colon (10 µM), 5.69% (active); in the assay on HCC-2998 colon (10 µM), 89.7%. Further, the growth in the assay on KM12 colon (10 µM) was 13.5%.
On to `CN(C)CCC(=O)c1c[nH]c2ccccc12`, for which the growth with T-47D breast (10 µM) is 84.1%; in the assay with BT-549 breast (10 µM), 121%; in the assay with MDA-MB-435 melanoma (10 µM), 107%; in the assay with SW-620 colon (10 µM) it was 111%; in the assay on HCT-116 colon (10 µM), 103%; with HCC-2998 colon (10 µM), 115%. Moreover, the growth with KM12 colon (10 µM) is 102%.
Regarding `S=c1[nH]nc(Cc2ccccc2)c(=S)[nH]1`, the growth is 90.4% in the assay with T-47D breast (10 µM); 109% in the assay with BT-549 breast (10 µM); 106% in the assay with MDA-MB-435 melanoma (10 µM); 109% in the assay with SW-620 colon (10 µM); 100% with HCT-116 colon (10 µM); 103% in the assay with HCC-2998 colon (10 µM). Moreover, the growth with KM12 colon (10 µM) is 93.2%.
With `BrC/C=C/C[P+](c1ccccc1)(c1ccccc1)c1ccccc1`, the growth in the assay with T-47D breast (10 µM) is 10.7%; with BT-549 breast (10 µM) it was 57.1%; in the assay with MDA-MB-435 melanoma (10 µM) it was 28.4%; in the assay on SW-620 colon (10 µM), 32.3%; with HCT-116 colon (10 µM), 14.8%; in the assay with HCC-2998 colon (10 µM), 71.9%. The growth in the assay on KM12 colon (10 µM) was 16.1%.
In the case of `COc1cc(C(C)(C)C)cc(OC)c1C(O)(c1c(OC)cc(C(C)(C)C)cc1OC)c1c(OC)cc(C(C)(C)C)cc1OC`, the growth in the assay with T-47D breast (10 µM) is -30.2% (active); in the assay with BT-549 breast (10 µM), -58.9% (active); in the assay with MDA-MB-435 melanoma (10 µM), -45.3% (active); in the assay with SW-620 colon (10 µM) it was -79.8% (active); in the assay on HCT-116 colon (10 µM), -100% (active); with HCC-2998 colon (10 µM), -91.9% (active). Also, in the assay on KM12 colon (10 µM), the growth is -80.8% (active).
For the molecule `CCCCCCCCCCCCCCCCCN`, the growth was 101% in the assay with T-47D breast (10 µM); 106% in the assay with BT-549 breast (10 µM); 99.5% in the assay on MDA-MB-435 melanoma (10 µM); 97.1% in the assay with SW-620 colon (10 µM); 102% in the assay with HCT-116 colon (10 µM); 126% with HCC-2998 colon (10 µM). The growth with KM12 colon (10 µM) is 110%.
Turning to `O=C(/C(=C/c1ccccc1)CBr)c1ccccc1`, the growth in the assay with T-47D breast (10 µM) was 77.5%; with BT-549 breast (10 µM), 112%; in the assay on MDA-MB-435 melanoma (10 µM) it was 64%; in the assay with SW-620 colon (10 µM), 17.3%; in the assay with HCT-116 colon (10 µM), 35.8%; with HCC-2998 colon (10 µM), 108%. In addition, in the assay with KM12 colon (10 µM), the growth is 88.5%.
With `CN1CCN(c2ccc3nc(-c4ccc5nc(-c6ccc(O)cc6)[nH]c5c4)[nH]c3c2)CC1`, the growth in the assay with T-47D breast (10 µM) is 39.2%; in the assay with BT-549 breast (10 µM), 97.9%; in the assay on MDA-MB-435 melanoma (10 µM), 52.5%; in the assay with SW-620 colon (10 µM), 87.1%; in the assay with HCT-116 colon (10 µM) it was 48.3%; with KM12 colon (10 µM) it was 106%.
Regarding `O=c1[nH]cc(F)c(=O)[nH]1`, the growth with T-47D breast (10 µM) is 64.4% and 52.8%; in the assay with T-47D breast (25 µM) it was 56.7%; in the assay on BT-549 breast (10 µM), 57.2% and 54.6%; in the assay with BT-549 breast (25 µM), 37.8%; with BT-549 breast (50 µM), 60.6%; in the assay on MDA-MB-435 melanoma (10 µM) it was 42.3% and 50.9%. Further, the growth in the assay on MDA-MB-435 melanoma (25 µM) is 36.6%; in the assay on MDA-MB-435 melanoma (50 µM), 42.2%; with SW-620 colon (10 µM) it was 60.1% and 77.8%; in the assay on SW-620 colon (25 µM), 50.1%; in the assay on SW-620 colon (50 µM), 43.4%; in the assay on HCT-116 colon (10 µM), 33.9% and 46.9%. Besides, the growth was 17.8% with HCT-116 colon (25 µM); 28.3% in the assay on HCT-116 colon (50 µM); 18.9% with HCC-2998 colon (10 µM); -17.8% (active) with HCC-2998 colon (25 µM); 35.7% in the assay on HCC-2998 colon (50 µM); 47% and 42.4% in the assay on KM12 colon (10 µM). Further, the results for the growth in the assay on KM12 colon (25 µM) and with KM12 colon (50 µM) were 40.7% and 32%, respectively.
On to `Cc1cc(NCCCN(C)C)c2ccc3c(ccc4c(NCCCN(C)C)cc(C)nc43)c2n1`, for which the growth is -34.2% (active) in the assay with T-47D breast (10 µM); -91.4% (active) in the assay on BT-549 breast (10 µM); -99.1% (active) in the assay on MDA-MB-435 melanoma (10 µM); -99.3% (active) in the assay on SW-620 colon (10 µM); -15.4% (active) in the assay with HCT-116 colon (10 µM); -66.1% (active) with HCC-2998 colon (10 µM). Besides, the growth in the assay on KM12 colon (10 µM) is -97.6% (active).
As for `Cc1cnc(/C=N\NC(N)=S)c2cccc(N)c12`, the growth in the assay on T-47D breast (10 µM) is 9.76% (active); with MDA-MB-435 melanoma (10 µM), 27.8%; in the assay with SW-620 colon (10 µM) it was 35%; in the assay on HCT-116 colon (10 µM) it was 17.4%; in the assay on HCC-2998 colon (10 µM), -39.3% (active); with KM12 colon (10 µM), 27.9%.

The values are drawn from PubChem BioAssay (NCI).
